Active and inactive are the calls of the source. The calls were made as follows: active = hit-call score of the fitted dose curve at least 0.9, where 1 is the maximum; inactive = score below 0.9.

The values below come from PubChem BioAssay (EPA / NIEHS).

Conditions in all cases: mRNA level, 48 h; actives raise or lower the signal
Read-out in assay [1]: Early growth response protein 1 (EGR1) transcription factor, EGR1 (gene 1958)
The experiment in a line: LTEA_HepaRG_EGR1: Life Technologies and Expression Analysis (LTEA) Assay for Early growth response protein 1 (EGR1) transcription factor using HepaRG (AID 2283490). The method, boiled down:
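Differentiated human HepaRG cells in serum-free induction medium were exposed in duplicate for 48 h to eight concentrations (top 100 uM, half-log steps) in 0.5% DMSO. EGR1 mRNA was quantified by qRT-PCR, normalized to ACTB, GAPDH and POLR2A, and fitted bidirectionally versus DMSO.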

Read-out in assay [2]: Ezrin (EZR), EZR (gene 7430)
The experiment in a line: LTEA_HepaRG_EZR: Life Technologies and Expression Analysis (LTEA) Assay for Ezrin (EZR) using HepaRG (AID 2283491). The method, boiled down: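 Gain or loss of EZR mRNA is scored relative to 0.5% DMSO in human HepaRG cultures treated 48 h with test chemicals in duplicate, eight half-log concentrations from 100 uM.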

Read-out in assay [3]: Cytochrome P450 3A7 (Homo sapiens) (UniProt P24462)
The experiment in a line: LTEA_HepaRG_CYP3A7: Life Technologies and Expression Analysis (LTEA) Assay for CYP3A7 using HepaRG (AID 2283492). The method, boiled down: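 Cells were thawed, plated, cultured 48 h, then treated for a further 48 h with chemicals (eight-point half-log series from 100 uM, 0.5% DMSO). RNA was isolated and CYP3A7 expression quantified by qRT-PCR normalised to ACTB, GAPDH and POLR2A.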

Read-out in assay [4]: CYP3A5 (gene 1577)
The experiment in a line: LTEA_HepaRG_CYP3A5: Life Technologies and Expression Analysis (LTEA) Assay for CYP3A5 using HepaRG (AID 2283493). The method, boiled down:
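mRNA induction or loss of CYP3A5 assessed in HepaRG after 48 h dosing, 100 uM top concentration, duplicate wells; TaqMan qRT-PCR with ACTB, GAPDH, POLR2A normalization; 0.5% DMSO as negative control.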

Read-out in assay [5]: Fatty Acid-Binding Protein 1 (FABP1), FABP1 (gene 2168)
The experiment in a line: LTEA_HepaRG_FABP1: Life Technologies and Expression Analysis (LTEA) Assay for Fatty Acid-Binding Protein 1 (FABP1) using HepaRG (AID 2283494). The method, boiled down:
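Differentiated human HepaRG cells were exposed in duplicate for 48 h in serum-free induction medium to 8-point half-log concentration series topping at 100 uM in 0.5% DMSO. FABP1 mRNA measured by TaqMan qRT-PCR, normalized to ACTB/GAPDH/POLR2A; bidirectional fit versus DMSO.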

Read-out in assay [6]: Cytochrome P450 4A22 (Homo sapiens) (UniProt Q5TCH4)
The experiment in a line: LTEA_HepaRG_CYP4A22: Life Technologies and Expression Analysis (LTEA) Assay for Cytochrome P450 4A22 (CYP4A22) using HepaRG (AID 2283495). The gist of the method:
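Cryopreserved HepaRG cells, plated and cultured 48 h, then switched to serum-free induction medium and treated 48 h (duplicates, up to 100 uM, half-log steps, 0.5% DMSO). Expression change of CYP4A22 was fitted bidirectionally against vehicle.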

Read-out in assay [7]: Glutathione S-Transferase (GSTA2), GSTA2 (gene 2939)
The experiment in a line: LTEA_HepaRG_GSTA2: Life Technologies and Expression Analysis (LTEA) Assay for Glutathione S-Transferase (GSTA2) using HepaRG (AID 2283497). The gist of the method:
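Human HepaRG cells, plated 48 h, then exposed in serum-free induction medium for 48 h to eight half-log concentrations up to 100 uM in 0.5% DMSO, duplicate. GSTA2 mRNA by qRT-PCR, normalized to ACTB/GAPDH/POLR2A; bidirectional fit versus DMSO.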

Read-out in assay [8]: Glutamate-cysteine ligase catalytic (GCLC), GCLC (gene 2729)
The experiment in a line: LTEA_HepaRG_GCLC: Life Technologies and Expression Analysis (LTEA) Assay for Glutamate-cysteine ligase catalytic (GCLC) using HepaRG (AID 2283498). The method, boiled down:
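Differentiated human HepaRG cells, plated 48 h then switched to serum-free induction medium, were exposed in duplicate for 48 h to 8 half-log concentrations topping at 100 uM in 0.5% DMSO. GCLC mRNA was quantified by qRT-PCR against ACTB, GAPDH and POLR2A.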

Read-out in assay [9]: growth arrest and DNA damage 45 (GADD45G), GADD45G (gene 10912)
The experiment in a line: LTEA_HepaRG_GADD45G: Life Technologies and Expression Analysis (LTEA) Assay for growth arrest and DNA damage 45 (GADD45G) using HepaRG (AID 2283499). The gist of the method: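 Human hepatic HepaRG line treated 48 h with chemicals (eight concentrations, half-log steps from 100 uM); transcript induction or repression of GADD45G scored by qRT-PCR versus DMSO vehicle.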

Read-out in assay [10]: Glutamate-cysteine ligase regulatory (GCLM), GCLM (gene 2730)
The experiment in a line: LTEA_HepaRG_GCLM: Life Technologies and Expression Analysis (LTEA) Assay for Glutamate-cysteine ligase regulatory (GCLM) using HepaRG (AID 2283500). The gist of the method: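 Human liver HepaRG cultures receive test chemicals for 48 hours at up to 100 uM in 0.5% DMSO. GCLM expression is measured by qRT-PCR and analysed for increases or decreases against vehicle.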

Read-out in assay [11]: Heat shock 70 kDa protein 1 (HSPA1A), gene 3303
The experiment in a line: LTEA_HepaRG_HSPA1A: Life Technologies and Expression Analysis (LTEA) Assay for Heat shock 70 kDa protein 1 (HSPA1A) using HepaRG (AID 2283502). The gist of the method:
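HSPA1A induction in human HepaRG liver cells is measured after 48 h of chemical treatment (100 uM maximum, 0.5% DMSO vehicle). Expression comes from qRT-PCR normalized to endogenous controls.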

Read-out in assay [12]: Hypoxia-inducible factor 1-alpha (Homo sapiens) (UniProt Q16665)
The experiment in a line: LTEA_HepaRG_HIF1A: Life Technologies and Expression Analysis (LTEA) Assay for Hypoxia-inducible factor 1 (HIF1A) Trancription factor using HepaRG (AID 2283503). The method, boiled down: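 HepaRG, 48 h exposure, 8-pt half-log series from 100 uM, 0.5% DMSO vehicle, duplicates. Readout: HIF1A transcript by qRT-PCR (Fluidigm array), housekeeping-normalised. Bidirectional curve fit vs DMSO baseline.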

Read-out in assay [13]: 3-Hydroxy-3-Methylglutaryl-CoA Synthase 2 (HMGCS2), HMGCS2 (gene 3158)
The experiment in a line: LTEA_HepaRG_HMGCS2: Life Technologies and Expression Analysis (LTEA) Assay for 3-Hydroxy-3-Methylglutaryl-CoA Synthase 2 (HMGCS2) using HepaRG (AID 2283504). The method, boiled down:
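Expression of HMGCS2 in human HepaRG liver cells is measured by qRT-PCR 48 h after dosing (highest 100 uM, half-log series, 0.5% DMSO). Values come from bidirectional concentration-response fitting with DMSO as baseline.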

Read-out in assay [14]: Insulin Like Growth Factor 1 (IGF1), IGF1 (gene 3479)
The experiment in a line: LTEA_HepaRG_IGF1: Life Technologies and Expression Analysis (LTEA) Assay for Insulin Like Growth Factor 1 (IGF1) using HepaRG (AID 2283506). The method, boiled down:
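Using human HepaRG liver cells, IGF1 transcript induction or suppression is measured 48 h after dosing across eight concentrations capped at 100 uM. Values derive from bidirectional concentration-response fitting with DMSO as baseline.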

Read-out in assay [15]: Intercellular Adhesion Molecule 1 (ICAM1), ICAM1 (gene 3383)
The experiment in a line: LTEA_HepaRG_ICAM1: Life Technologies and Expression Analysis (LTEA) Assay for Intercellular Adhesion Molecule 1 (ICAM1) using HepaRG (AID 2283507). The gist of the method:
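Gain or loss of transcript in HepaRG hepatic cells is quantified by qRT-PCR after 48 h chemical exposure (up to 100 uM, half-log steps), with DMSO as baseline.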

Read-out in assay [16]: Insulin-like growth factor-binding protein 1 (IGFBP1), IGFBP1 (gene 3484)
The experiment in a line: LTEA_HepaRG_IGFBP1: Life Technologies and Expression Analysis (LTEA) Assay for Insulin-like growth factor-binding protein 1 (IGFBP1) using HepaRG (AID 2283508). The gist of the method:
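mRNA induction or loss was quantified by qRT-PCR after 48 h chemical exposure of human HepaRG cells, with 0.5% DMSO as vehicle and baseline. Concentration-response over eight points up to 100 uM.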

Read-out in assay [17]: Interleukin 6 (IL6), IL6 (gene 3569)
The experiment in a line: LTEA_HepaRG_IL6: Life Technologies and Expression Analysis (LTEA) Assay for Interleukin 6 (IL6) using HepaRG (AID 2283509). The gist of the method:
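Differentiated human HepaRG cells, plated 48 h then switched to serum-free induction medium, were exposed in duplicate for 48 h to eight half-log concentrations up to 100 uM in 0.5% DMSO. IL6 mRNA measured by qRT-PCR, normalized to ACTB/GAPDH/POLR2A.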

Read-out in assay [18]: Cytochrome P450 7A1 (Homo sapiens) (UniProt P22680)
The experiment in a line: LTEA_HepaRG_CYP7A1: Life Technologies and Expression Analysis (LTEA) Assay for Cytochrome P450 7A1 (CYP7A1) using HepaRG (AID 2283496). The gist of the method: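 Gene expression endpoint in human HepaRG liver cells treated for 48 h with test chemicals (up to 100 uM, 0.5% DMSO). Values come from bidirectional concentration-response fitting versus DMSO.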

Read-out in assay [19]: Glutathione S-transferase M3 (GSTM3), GSTM3 (gene 2947)
The experiment in a line: LTEA_HepaRG_GSTM3: Life Technologies and Expression Analysis (LTEA) Assay for Glutathione S-transferase M3 (GSTM3) using HepaRG (AID 2283501). The method, boiled down:
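Changes in GSTM3 expression, an oxidative-stress marker, were scored by bidirectional curve fitting against 0.5% DMSO vehicle. Human HepaRG cultures received chemicals for 48 h in duplicate, highest concentration 100 uM with half-log dilutions.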

Sequence of Cytochrome P450 3A7 (Homo sapiens) (P24462 whole entry, looked up): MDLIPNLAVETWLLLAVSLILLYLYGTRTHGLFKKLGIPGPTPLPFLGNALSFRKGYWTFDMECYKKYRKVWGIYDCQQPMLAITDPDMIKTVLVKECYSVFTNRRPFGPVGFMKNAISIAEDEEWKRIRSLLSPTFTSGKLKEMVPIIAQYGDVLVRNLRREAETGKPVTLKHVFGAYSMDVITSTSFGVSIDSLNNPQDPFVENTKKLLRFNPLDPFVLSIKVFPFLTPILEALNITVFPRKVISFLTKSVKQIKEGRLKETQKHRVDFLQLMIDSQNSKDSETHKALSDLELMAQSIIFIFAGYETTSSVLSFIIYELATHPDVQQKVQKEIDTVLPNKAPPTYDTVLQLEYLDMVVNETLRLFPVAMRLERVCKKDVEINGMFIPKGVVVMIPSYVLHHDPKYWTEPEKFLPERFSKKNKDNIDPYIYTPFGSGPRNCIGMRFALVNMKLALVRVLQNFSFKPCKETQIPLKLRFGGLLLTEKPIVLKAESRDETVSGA
Sequence of Hypoxia-inducible factor 1-alpha (Homo sapiens) (Q16665 whole entry, looked up): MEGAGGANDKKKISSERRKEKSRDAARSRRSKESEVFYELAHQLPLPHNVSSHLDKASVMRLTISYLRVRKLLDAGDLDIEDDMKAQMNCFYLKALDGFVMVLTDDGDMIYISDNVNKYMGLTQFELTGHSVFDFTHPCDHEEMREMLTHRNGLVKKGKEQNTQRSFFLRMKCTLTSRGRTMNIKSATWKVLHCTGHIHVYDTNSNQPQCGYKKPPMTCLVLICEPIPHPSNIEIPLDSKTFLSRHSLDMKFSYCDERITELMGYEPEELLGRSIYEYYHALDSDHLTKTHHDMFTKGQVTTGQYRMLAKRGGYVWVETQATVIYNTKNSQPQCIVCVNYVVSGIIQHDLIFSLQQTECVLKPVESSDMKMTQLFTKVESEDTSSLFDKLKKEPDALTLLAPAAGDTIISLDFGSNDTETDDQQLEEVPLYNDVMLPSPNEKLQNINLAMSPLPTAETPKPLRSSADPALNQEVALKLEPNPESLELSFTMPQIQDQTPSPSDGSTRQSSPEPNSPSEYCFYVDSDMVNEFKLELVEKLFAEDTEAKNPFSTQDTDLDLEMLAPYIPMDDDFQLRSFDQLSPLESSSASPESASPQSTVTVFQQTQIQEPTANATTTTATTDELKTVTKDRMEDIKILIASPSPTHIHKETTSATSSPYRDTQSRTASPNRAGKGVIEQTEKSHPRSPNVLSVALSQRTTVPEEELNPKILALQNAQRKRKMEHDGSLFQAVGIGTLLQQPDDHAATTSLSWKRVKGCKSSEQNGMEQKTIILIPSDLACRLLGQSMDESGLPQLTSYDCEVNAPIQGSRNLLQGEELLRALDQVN

In the case of `O=C1CCC(C2CCCCC2)CC1`, the outcome in assay [1], in assay [2], in [3], in assay [4], in assay [5] and in assay [6] was inactive. Besides, the compound was classed as inactive in [7], in assay [8], in [9], in assay [10], in assay [11] and in assay [12]. In addition, the result in assay [13], in assay [14], in assay [15], in assay [16] and in [17] was inactive.

Regarding `Cc1ncc(CO)c(CO)c1O`, the compound was called inactive in [1], in assay [2], in assay [3], in assay [4], in [5] and in assay [6]. Also, the compound was called inactive in [8], in [9], in assay [10], in assay [11], in assay [13] and in assay [14]. The compound was classed as inactive in [15], in assay [16] and in assay [17].

On to `C[C@]12CC[C@@H]3c4ccc(O)cc4CC[C@H]3[C@@H]1CC[C@H]2O`, for which the outcome in assay [1], in assay [2], in assay [4], in assay [18], in [8] and in assay [9] was inactive. The call in assay [10], in assay [19], in assay [15], in assay [16] and in assay [17] was inactive. Also, the half-maximal activity concentration (AC50) is 74.3 µM (active) in assay [5]; 76 µM (active) in assay [6]; 12.5 µM (active) in assay [11]; 82.2 µM (active) in assay [13]; 50 µM (active) in assay [14].

Regarding `CCCC(=O)OCCC(C)C`, the call in assay [1], in [2], in assay [3], in [4], in [5] and in [6] was inactive. The outcome in assay [7], in [8], in [9], in assay [10], in assay [11] and in [12] was inactive. Besides, the result in assay [13], in assay [14], in assay [15], in [16] and in assay [17] was inactive.
